Compounds with a hit are over-represented: about 3.2% of the library has one in this group of screens.
ERa SRC1 inh: ER-alpha (human) coactivator binding inhibition; AID 629; inhibition, % at 25.6 µM; 86,000 compounds, 1.7% hits; TR-FRET ER-alpha LBD / SRC-1 peptide, estradiol-bound; P03372; in the data active = inhibition above about 50%;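 also: 0% = receptor plus peptide control and 100% = peptide only without receptor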
Target sequence (P03372 whole entry, looked up, the tested form may be a part): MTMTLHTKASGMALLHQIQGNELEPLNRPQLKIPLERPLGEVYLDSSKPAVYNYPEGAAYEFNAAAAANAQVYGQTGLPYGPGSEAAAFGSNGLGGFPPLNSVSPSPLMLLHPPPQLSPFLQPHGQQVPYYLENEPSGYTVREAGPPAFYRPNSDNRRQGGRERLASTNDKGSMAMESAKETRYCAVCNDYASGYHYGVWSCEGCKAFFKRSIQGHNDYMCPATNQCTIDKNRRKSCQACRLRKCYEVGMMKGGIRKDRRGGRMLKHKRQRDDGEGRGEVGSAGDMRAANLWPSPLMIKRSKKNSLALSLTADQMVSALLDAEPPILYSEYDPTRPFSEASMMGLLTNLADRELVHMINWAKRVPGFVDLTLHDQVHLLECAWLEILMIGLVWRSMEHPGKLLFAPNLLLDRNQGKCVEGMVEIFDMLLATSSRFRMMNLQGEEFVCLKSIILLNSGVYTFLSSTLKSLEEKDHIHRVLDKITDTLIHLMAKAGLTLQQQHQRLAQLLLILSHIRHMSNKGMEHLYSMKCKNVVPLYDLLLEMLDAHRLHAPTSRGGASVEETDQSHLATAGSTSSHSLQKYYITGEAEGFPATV
FAK inh: inhibitors of human focal adhesion kinase. Q05397. biochemical FAK kinase activity assay. inhibition, %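 (tested at 7 µM)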. 97,000 compounds, 0.84% hits. AID 727;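 also: 0% = DMSO and 100% = reference compound high control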
ERa coact pot: ER-alpha (human) coactivator binding potentiation | P03372 | TR-FRET ERalpha-LBD/SRC-Cy5 coactivator binding, 2 h; 100 = basal binding, no effect | coactivator binding (% of control), % at 25.6 µM | 86,000 compounds, 1.3% hits | AID 639; in the data active = activity above about 200%;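 also: binding measured in presence of low estradiol as agonist stimulus; 0% = peptide alone without receptor and 100% = receptor with peptide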
ERb SRC1 inh: ER-beta (human) coactivator binding inhibition | Q92731 | TR-FRET ER-beta LBD / SRC1-Cy5 peptide binding; receptor agonist-loaded with 1 µM estradiol | inhibition, % at 25.6 µM | 86,000 compounds, 1.3% hits;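 active = compounds whose percent inhibition of the receptor-coactivator binding signal exceeds about 50% in the single-dose screen, limit read from the data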;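 also: 0% = receptor plus peptide wells without compound and 100% = peptide-only wells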
FAK inh confirm: FAK (human) inhibition confirmed. 750 compounds, 28% hits. AID 794. inhibition, % at 7 µM. shares compounds with FAK inh. FAK kinase biochemical inhibition assay
Starred values were filed as active, the others as inactive; . = not tested or not shown; [ ] = another dose, or the depositor's remark. Rule as the data show it, unless noted: active = inhibition above about 19%; inactive = the rest.

SMILES | ERa SRC1 inh | FAK inh | ERa coact pot | ERb SRC1 inh | FAK inh confirm
C=CCn1c(SCC2=C(C(=O)OCC)C(C)NC(=O)N2)nnc1C1CCCCC1 (configuration not stated) | . | -1 | . | . | .
CCC(=O)Nc1sc2c(c1C(N)=O)CCC2 | -8 | 21* | 119 | -8 | 12
Cc1ccc(S(=O)(=O)c2cc3c(=O)n4ccccc4nc3n(CC3CCCO3)c2=N)cc1 (configuration not stated) | 12 | 0 | 70 | 32 | .
Cc1nn(C(=O)c2cccs2)c(C)c1CN1C(=O)c2ccccc2C1=O | 6 | 3 | 128 | -13 | .
CCOc1ccc(-c2nnn(CC(=O)Nc3ccccc3OC)n2)cc1OCC | 34 | 0 | 143 | 22 | .
CC(C)COC(=O)C1[C@H]2C(=O)N(Cc3cccs3)C[C@]23C=C[C@H]1O3 (some centres not stated) | -4 | 0 | 102 | 1 | .
CCC(=O)Nc1nnc(Sc2ccc(N(C)C)cc2)s1 | . | 21* | . | . | 1
O=C(Nc1cccc(-c2nc3ccccc3[nH]2)c1)c1cccc(NC(=O)c2ccco2)c1 | 70*[fluorescence artefact?] | 71* | 193 | 68*[fluorescence artefact?] | 62*
CC[C@@H](C(=O)n1nc(C)cc1C)[C@H](NS(=O)(=O)c1ccc(C)cc1)c1ccccc1 | . | 0 | . | . | .
COc1cc(N/C=C(\C(C)=O)c2ccccc2)cc(OC)c1 | . | 7 | . | . | .
Cn1c2ccccc2c(=O)n2c(=O)c3ccccc3cc12 | -1 | 31* | 102 | -5 | 47*
CNC(=O)CSc1nc2c(c(=O)n(C)c(=O)n2C)n1Cc1ccc(C)cc1 | 15 | -2 | 201* | 0 | .
CCCC(c1nnnn1Cc1ccccc1)N1CCC(C(N)=O)CC1 (configuration not stated) | -6 | -1 | 119 | 0 | .
Brc1ccc(Oc2ncc(CN3CCOCC3)s2)cc1 | . | 4 | . | . | .
Cc1ccc(OC(=O)c2ccccc2P(=O)(O)O)cc1 | -9 | 50* | 99 | -5 | 44*
O=C(Oc1ccccc1)c1c(Cl)cccc1P(=O)(O)O | -3 | 76* | 104 | -8 | 58*
CCn1c(=O)c2c(cnn2C)c2ccccc21 | . | 32* | . | . | 12
c1ccc(N2CCN(c3ccc4nncn4n3)CC2)nc1 | -8 | -1 | 103 | -7 | .
Cc1cc(-c2ccccc2)nn1-c1nc2c(c(=O)[nH]c(=O)n2C)n1C | -2 | . | 111 | -8 | .
COc1ccc2sc3ccccc3c(=O)c2c1 | . | 29* | . | . | 12
CC(=O)N(/N=C1\Sc2ccccc2C1=O)c1ccccc1C | 38 | 22* | 55 | 14 | 17
CCOC(=O)c1cnc2ccc(C)cc2c1Sc1ccccc1 | . | 22* | . | . | 2
CC1(C)CC2(CCO1)N1CC3(C)CN2CC(C)(C1)C3=O (configuration not stated) | -1 | 0 | 103 | -9 | .
Cc1c(C)c2cc(Cl)c(O)c(CN(C)C)c2oc1=O | 2 | 1 | 120 | 7 | .
CCc1nc(SCCO)c2oc3ccccc3c2n1 | -29 | 7 | 101 | -9 | .
SMILES | ERa SRC1 inh | FAK inh | ERa coact pot | ERb SRC1 inh | FAK inh confirm
C=CCNC(=S)NNC(=O)C(CCCC)CC(C)(C)O (configuration not stated) | -32 | 1 | 99 | -20 | .
C=CCN(C(=O)CNC(=O)c1ccco1)C(C(=O)NC1CCCCC1)c1ccc(OC)cc1OC (configuration not stated) | -8 | -2 | 109 | -10 | .
Nc1ccc(N2CCCCCC2)cc1 | 97*[fluorescence artefact?] | 28* | 16 | 93*[fluorescence artefact?] | 12
Cc1cnc(-c2nnc(N(C)C(=O)c3cnccn3)s2)cn1 | -2 | . | 112 | -4 | .
O=[N+]([O-])c1cccc(/C=C/c2nc3ccc([N+](=O)[O-])cc3[nH]2)c1 | . | 34* | . | . | 21*
Cc1cccc(NC(=O)C2CCCN(S(=O)(=O)c3cccc4nsnc34)C2)c1 (configuration not stated) | 23 | 94* | 230*[fluorescence artefact?] | 51*[fluorescence artefact?] | -1
COC(=O)c1ccccc1NC(=O)CSc1nc(NC(=O)c2ccccc2)c2c(C)c(C)oc2n1 | -1 | -6 | 185 | 0 | .
CN=c1scc(C)n1/N=C/c1ccc(O)c(O)c1O | 97*[fluorescence artefact?] | 1 | 17 | 100*[fluorescence artefact?] | .
CCOC(=O)C1=C(c2ccccc2)OC(N)=C(C#N)C1C1CCCCC1 (configuration not stated) | 0 | 24* | 76 | 1 | 21*
Cc1ccc(SCc2ccc(C(=O)NCc3ccncc3)cc2)cc1 | . | 43* | . | . | 3
O=C(NNC(=O)c1cc2cc3ccccc3nc2s1)c1ccc(F)cc1 | . | 26* | . | . | 3
Cc1ccc(C)c(C(=O)CSc2n[nH]c(-c3ccncc3)n2)c1 | . | 30* | . | . | 12
